Test [1] is described as follows: compound effects on lung adenocarcinoma cell viability – A549, calcein-AM fluorescence, 48 h, basal, profiling panel (AID 1162). The following applies: higher = more signal.
Test [2] in a line: compound effects on differentiated 3T3-L1 adipocyte viability – cell-based, 3T3-L1 adipocytes, calcein-AM fluorescence, 48 h, basal, profiling panel (AID 1163). The following applies: 3T3-L1 adipocytes viability, higher = more signal.
Test [3] in a line: compound effects on hepatocellular carcinoma cell viability – HepG2, calcein-AM fluorescence, 48 h, basal, profiling panel (AID 1164). The following applies: higher = more signal.
Test [4] can be described thus: compound effects on multiple myeloma cell viability – MM1S, calcein-AM fluorescence, 48 h, basal, profiling panel (AID 1165).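 Further: viability of MM1S multiple myeloma cells under basal unstimulated conditions.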 The following applies: higher = more signal.
The nature of test [5]: calcein-AM signal in unstimulated myeloma cells – cell-based, calcein-AM fluorescence, 48 h, PK04 Diversity Set, profiling panel (AID 1166).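 Further: cells grown under basal conditions without added stimulus.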 The following applies: RPMI8226 myeloma viability, higher = more signal.
Test [6] is described as follows: JC-1 mitochondrial signal, unstimulated HepG2 cells – cell-based, JC-1 fluorescence, 24 h, 100 nL compound, profiling panel (AID 1167). The following applies: HepG2 mitochondrial potential, higher = more signal.
A short description of test [7]: JC-1 mitochondrial signal, unstimulated adipocytes – cell-based, JC-1 fluorescence, 3T3-L1 adipocytes, 24 h, 100 nL compound, profiling panel (AID 1168). The following applies: JC-1 mitochondrial fluorescence, higher = more signal, called active from +8 up or from −8 down.
The nature of test [8]: JC-1 mitochondrial signal, unstimulated myeloma cells – cell-based, JC-1 fluorescence, RPMI8226, 24 h, 100 nL compound, profiling panel (AID 1169). The following applies: JC-1 mitochondrial potential fluorescence, higher = more signal.
Test [9] can be described thus: JC-1 mitochondrial signal, unstimulated MM1S myeloma – cell-based, JC-1 fluorescence, 24 h, 100 nL compound, profiling panel (AID 1170). The following applies: MM1S mitochondrial potential, higher = more signal.
Test [10] is described as follows: resazurin metabolic signal in A549 cells – cell-based, resazurin fluorescence, 24 h, PK04 Diversity Set, profiling panel (AID 1171). The following applies: A549 viability, higher = more signal, called active from +8 up or from −8 down. A general note: Alamar Blue is a resazurin reagent that responds to reducing activity.

Each structure is given as a SMILES string. The source made the active and inactive calls.
Further: test concentration not given here.

As for `COc1ccc([Si](C)(C)[C@@H]2[C@@H](CCO)O[C@]3(C(=O)N(Cc4ccc(N5CCCCC5=O)cc4)c4ccccc43)[C@H]2C)cc1`, the z-score was 0.108 in [1]; -0.686 in test [2]; -0.347 in test [3]; -2.8 in test [4]; -3.05 in test [5]; 0.714 in [6]. Besides, the z-score is 1.25 (inactive) in [7], 0.88 in test [8], 0.572 in test [9] and -1.78 (inactive) in [10].
`CC(=O)c1ccc(C(O)C2C=CC3C(=O)N(c4ccccc4)C(=O)C3N2Nc2ccc(C#N)cc2)cc1` (stereo not given): the z-score in [1] is -0.53; in [2], -0.292; in [3], -0.477; in test [4] it was -0.262; in test [5] it was -0.821; in [6] it was -1.19. The z-score in [7] was -1.06 (inactive); in test [8], -0.257; in test [9] it was -0.0349; in [10] it was -0.178 (inactive).
`CCOC(=O)C[C@H]1[C@H](OC(=O)c2ccccc2-c2ccccc2)[C@@H](NC(=O)c2ccc(-c3ccccc3)cc2)c2cc(OCCCO)ccc2N1C(=O)c1ccc2ccccc2n1`: the z-score in test [1] is -0.137; in [2] it was -0.163; in [3], 0.336; in [4] it was 0.402; in [5], -0.485; in test [6] it was -0.149. Further, the z-score is 1.18 (inactive) in test [7], 0.0491 in test [8], -0.63 in [9] and 0.524 (inactive) in test [10].
Consider `CCOC(=O)C[C@H]1[C@H](OC(=O)c2cc3ccccc3oc2=O)[C@@H](NC(=O)c2ccc(-c3ccccc3)cc2)c2cc(OCCCO)ccc2N1C(=O)c1ccccc1`, for which the z-score in test [1] is 0.182; in test [2], 1.82; in [3] it was 0.404; in [4], 0.172; in [5], -0.841; in test [6], 1.27. In addition, the z-score was -0.445 (inactive) in test [7], -0.337 in test [8], -0.595 in test [9] and -1.1 (inactive) in test [10].
On to `COC(=O)[C@@]1(Cc2ccc(F)cc2)[C@H]2c3cc(C(=O)N(C)C)n(CCc4ccc(O)c(OC)c4)c3C[C@H]2CN1C(=O)c1ccccc1`, for which the z-score in test [1] is 0.558; in test [2], -0.306; in test [3], 0.364; in test [4] it was -0.254; in [5], -0.364; in [6], -0.27. The z-score in test [7] was -0.763 (inactive); in test [8], -0.266; in test [9], 0.564; in test [10], -0.905 (inactive).
Regarding `COCCOC(=O)N1C(=O)[C@@]2(c3cc(C#CC4(O)CCCCCC4)ccc31)[C@H](c1ccc(O)cc1)N1[C@H](c3ccccc3)[C@H](c3ccccc3)OC(=O)[C@H]1[C@@H]2C(=O)NC[C@H](O)c1ccccc1`, the z-score in [1] was 0.121; in test [2], 0.266; in test [3], -0.31; in test [4], -1.49; in [5], -3.49; in test [6], -2.3. Also, the z-score in test [7] is -1.27 (inactive); in test [8], -1.15; in test [9] it was -0.715; in [10] it was 0.0025 (inactive).
With `COCCOC(=O)N1C(=O)[C@@]2(c3cc(C#CC4=CCCCC4)ccc31)[C@H](C(=O)N1CCCCCCC1)[C@H]1C(=O)O[C@H](c3ccccc3)[C@H](c3ccccc3)N1[C@@H]2c1ccc(O)cc1`, the z-score in [1] is 0.868; in [2], 0.936; in test [3], 0.474; in test [4], -0.625; in test [5], -0.593; in test [6] it was -0.239. For the same compound, the z-score is 1.02 (inactive) in [7], -0.386 in test [8], -0.272 in test [9] and -1.09 (inactive) in test [10].
As to `CN1C(=O)C2C=CC(C(O)c3cccc4ccccc34)N(N3CCCCC3)C2C1=O` (stereo not given), the z-score was -0.866 in test [1]; -0.576 in test [2]; -0.776 in [3]; -1.21 in test [4]; -0.493 in test [5]; -1.79 in [6]. For the same compound, the z-score in test [7] is -1.53 (inactive); in test [8], 0.776; in test [9] it was -0.382; in test [10], 0.294 (inactive).
With `Cc1ccc(S[C@]2(C(=O)O)CC(=O)N(Cc3cc(C(F)(F)F)cc(C(F)(F)F)c3)[C@@H]2c2ccc(CO)cc2)cc1`, the z-score is -0.192 in test [1]; -0.228 in test [2]; -0.618 in test [3]; -0.424 in [4]; -0.82 in [5]; -0.555 in test [6]. Moreover, the z-score in [7] was -0.717 (inactive); in [8] it was 0.83; in test [9] it was -0.694; in test [10], -0.0055 (inactive).
For the compound `C=CCNC(=O)[C@@H]1[C@H]2C(=O)O[C@H](c3ccccc3)[C@H](c3ccccc3)N2[C@H](c2ccc(O)cc2)[C@@]12C(=O)N(C(=O)OCCOC)c1ccc(C#CC3(O)CCCCCC3)cc12`, the z-score is 0.0287 in [1]; 0.284 in test [2]; 0.446 in test [3]; 0.362 in [4]; 0.895 in test [5]; 0.577 in test [6]. Further, the z-score is 0.8 (inactive) in test [7], 0.244 in test [8], -0.432 in [9] and 0.395 (inactive) in [10].
For the compound `Cc1cc(C)c(C(O)C2C=CC3C(=O)NC(=O)C3N2Nc2ccc(Cl)cc2Cl)c(C)c1` (stereo not given), the z-score was -2.15 in test [1]; -0.22 in test [2]; -1.68 in test [3]; -3.52 in [4]; -3.03 in test [5]; -2.65 in [6]. The z-score was -0.143 (inactive) in [7], -1.02 in test [8], -0.44 in test [9] and -1.59 (inactive) in [10].
For `NCCCCCNC(=O)[C@@H]1C[C@@H]2C(=O)NCC(=O)N2[C@@H]1c1cccc(OCCO)c1`, the z-score was -0.507 in [1]; 1.11 in test [2]; -0.531 in test [3]; -0.686 in test [4]; -0.947 in [5]; 1.5 in [6]. Also, the z-score in test [7] was -0.298 (inactive); in test [8], 0.00435; in [9] it was 0.53; in test [10] it was -0.505 (inactive).
`C[C@]1(C(=O)NC2CC2)c2ccccc2C(=O)N(Cc2ccccc2)[C@H]1c1ccc(CO)cc1`: the z-score in test [1] was 0.395; in test [2] it was 1.51; in test [3] it was -0.577; in test [4], 0.855; in test [5] it was -0.655; in test [6], 1.66. Further, the z-score in [7] was 0.195 (inactive); in [8], -0.0462; in [9], 0.263; in test [10], 0.54 (inactive).
As to `Cc1cc(C)c(C(O)C2C=CC3C(=O)N(c4ccccc4)C(=O)C3N2Nc2ccc(C(C)C)cc2)c(C)c1` (stereo not given), the z-score in [1] was -0.314; in [2], 0.669; in test [3], 0.273; in test [4], -0.0101; in test [5] it was -0.792; in test [6], -1.37. Further, the z-score is -1.13 (inactive) in test [7], -0.698 in test [8], 0.19 in test [9] and -1.72 (inactive) in test [10].
As for `COc1ccccc1CN1C(=O)c2ccccc2[C@](Cc2ccccc2I)(C(=O)NCC(F)(F)F)[C@@H]1c1ccc(CO)cc1`, the z-score is -0.698 in test [1]; 0.95 in test [2]; -0.568 in [3]; -2.39 in [4]; -4.25 in test [5]; 0.349 in test [6]. The z-score in [7] was -1.39 (inactive); in [8], -0.68; in test [9] it was -0.176; in test [10], 0.12 (inactive).
Regarding `COc1ccc([Si](C)(C)[C@H]2[C@H](CC(=O)N(CCO)Cc3ccccc3)O[C@@]3(C(=O)N(Cc4cccc(N5CCOC5=O)c4)c4ccccc43)[C@@H]2C)cc1`, the z-score was -1.49 in test [1]; 0.836 in test [2]; -2.16 in test [3]; -1.79 in [4]; -4.29 in [5]; 0.917 in [6]. The z-score was -0.606 (inactive) in test [7], -1.16 in test [8], -1.56 in test [9] and -3.44 (inactive) in [10].

The values are drawn from PubChem BioAssay.
